# Experimental data reported in PubChem BioAssay AID1851 (National Center for Advancing Translational Sciences (NCATS), 2009).
# The campaign covered roughly 16,000 compounds. About 4,000 (25%) were called active. Not shown: some 26% with an inconclusive outcome. These entries were drawn from the full list. Values without a mark were called inactive. Calls come from the whole dose curve; as a rule, active = well fitted curve in the direction sought with a large enough effect; inconclusive = small, poorly fitted or top-dose-only effect, or effect the other way; inactive = no such curve, though single readings can be large or run the other way.
# Target: Cytochrome P450 2C9 (Homo sapiens) (UniProt P11712)
# Experiment: Cytochrome panel assay with activity outcomes
# Conditions: recombinant CYP, pro-luciferin dealkylation, luminescence, p450-cyp2c9; series mostly up to 57.1 µM
# % is set by controls: 0 for no effect and ±100 for the full control effect.
# Chain of Cytochrome P450 2C9 (Homo sapiens) (P11712 whole entry, looked up): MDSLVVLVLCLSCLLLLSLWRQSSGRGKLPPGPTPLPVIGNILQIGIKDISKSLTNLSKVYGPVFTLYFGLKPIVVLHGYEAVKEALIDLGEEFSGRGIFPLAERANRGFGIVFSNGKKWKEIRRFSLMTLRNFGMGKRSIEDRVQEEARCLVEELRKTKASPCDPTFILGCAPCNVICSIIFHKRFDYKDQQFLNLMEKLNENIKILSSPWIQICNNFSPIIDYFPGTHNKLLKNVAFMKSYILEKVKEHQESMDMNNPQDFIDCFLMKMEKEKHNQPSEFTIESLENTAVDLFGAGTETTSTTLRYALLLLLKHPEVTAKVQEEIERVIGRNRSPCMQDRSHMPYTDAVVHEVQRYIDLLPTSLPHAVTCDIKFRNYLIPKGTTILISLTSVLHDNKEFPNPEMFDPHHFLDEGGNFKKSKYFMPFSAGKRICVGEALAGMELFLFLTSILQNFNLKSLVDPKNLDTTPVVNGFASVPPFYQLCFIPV
SMILES,"activity, negative = inhibition",AC50
O=C(Nc1cccnc1)c1ccc(COc2cc(Cl)ccc2Cl)o1,,14.1 µM (active)
COc1ccc(C(=O)N2CCC[C@@]3(CCN(Cc4ccccc4)C3)C2)cc1,,inactive
NC(=O)CN1CCOCCOCCOCCOCCOCC1,,inactive
O=C1S/C(=C/c2ccc(N3CCOCC3)o2)C(=O)N1Cc1ccc(F)cc1,,inactive
CCN(CC)S(=O)(=O)c1cc(C(=O)Nc2ccncc2)ccc1Cl,,0.141 µM (active)
Cn1c(=O)c(-c2ccc(Cl)cc2)nc2cnc(Nc3ccccc3)nc21,,inactive
CCCC(C(=O)Nc1nccs1)c1ccccc1 (configuration not stated),,12.6 µM (active)
O=C(NCCN1CCN(Cc2ccccc2)CC1)C1c2ccccc2C(=O)N2CCc3ccccc3C12 (configuration not stated),,inactive
CN(C)CCCN1c2ccccc2C(C)(C)c2ccccc21,-4.58% [at 11.4 µM],
COC(=O)C/C=C\[C@@H](C)[C@@H](/C=N\O[C@@H](C)c1cn([C@H]2COC[C@H]2O)nn1)OC,-15.9% [at 11.4 µM],
CO[C@@H]1/C=C\O[C@]2(C)Oc3c(C)c(O)c4c(O)c(cc(O)c4c3C2=O)NC(=O)/C(C)=C\C=C/[C@H](C)[C@@H](O)[C@H](C)[C@H](O)[C@H](C)[C@H](OC(C)=O)[C@@H]1C,-6.49% [at 11.4 µM],
COc1ccc(CCNC(=O)COc2ccc(S(=O)(=O)NC3CCCCC3)cc2Cl)cc1,,2.51 µM (active)
Cc1cc(=O)[nH]c(-n2[nH]c(C)cc2=O)n1,,inactive
CC(C)(C)n1nnnc1C(c1cccnc1)N(Cc1ccccc1)Cc1ccco1 (configuration not stated),,3.98 µM (active)
COc1ccccc1CNc1ccnc(-c2ccccc2Cl)n1,-21.6% [at 2.29 µM],
CN1CCN(c2ccnc(-c3cccc(NS(C)(=O)=O)c3)n2)CC1,-3.66% [at 2.29 µM],
COc1ccccc1N1CCN(Cc2cc(=O)n3ccsc3n2)CC1,,inactive
c1ccc(C2CCC(N3CCC(N4CCCCC4)CC3)CC2)cc1 (configuration not stated),,inactive
Cc1cnc(CNc2ncncc2-c2ccc(C(=O)N(C)C)cc2)cn1,26.6% [at 2.29 µM],
CCc1c(O)nc2sc3ccccc3n2c1=O,,3.16 µM (active)
CN(C)c1ccc(-c2ccc3ncnc(N4CCNCC4)c3c2)cc1,6% [at 2.29 µM],

SMILES,"activity, negative = inhibition",AC50
COc1ccc(O[C@H]2C=C[C@@H](c3ccccc3)O[C@@H]2CON=C(C)C)cc1,11.9% [at 11.4 µM],
CS(=O)(=O)c1ccccc1-c1nc(-c2cc(C(F)(F)F)cc(C(F)(F)F)c2)no1,,inactive
O=C(NNC(=O)C1CCCCC1)c1cnccn1,,inactive
COc1ccc(NC(=O)CCOc2ccccc2)cc1,,11.2 µM (active)
Cc1cnc(CNc2ncncc2-c2c(C)noc2C)cn1,17.1% [at 2.29 µM],
COC(=O)Nc1nc2ccc(Sc3ccccc3)cc2[nH]1,,inactive
COc1ccc(C2C(C#N)=C(N)OC3=C2C(=O)CC(C)(C)C3)c([N+](=O)[O-])c1OC (configuration not stated),,1 µM (active)
O=C(NC(=S)Nc1ccc2c(c1)OCO2)c1ccccc1,,3.98 µM (active)
COC(=O)[C@@H]1CC[C@H](C)[C@@H](c2ccc(C)cc2)N1C(=O)c1ccc(/C=N\OC[C@@H](O)COCc2ccco2)cc1,,3.98 µM (active)
Cc1ccc2nc(/C(C#N)=C\c3ccc(OC(=O)c4cccs4)cc3)[nH]c2c1,,2 µM (active)
Cc1cc(NC(=O)c2ccc(S(=O)(=O)Nc3ccccc3)cc2)no1,,2.24 µM (active)
CC1(CCC#N)N=C(SCCC#N)N(c2ccccc2)C1=O (configuration not stated),,inactive
COCC(=O)N1CCC2(CCCN(C(=O)Nc3ccc(OC)cc3)C2)CC1,,inactive
O=C1[C@@H]2[C@H]3[C@H](O)[C@H](O)C/C(=N/OC[C@@H](O)COCc4ccco4)[C@@H]3CC[C@H]2C(=O)N1c1ccc(F)cc1F,-0.354% [at 11.4 µM],
COc1cc2c(cc1OC)C(C(=O)N1CCOCC1)C(c1cccs1)N(C)C2=O (configuration not stated),,inactive
Cc1cc(C)c[n+](CC(=O)c2cc3ccccc3oc2=O)c1,,inactive
Cc1cccc(CNc2ncncc2-c2ccc3c(c2)OCO3)c1,-20.1% [at 2.29 µM],
N#Cc1cccc(NC(=O)N2CC[C@@]3(CCCN(C(=O)c4ccco4)C3)C2)c1,,inactive
Cc1ccc(NC(=O)CN2CCC(NC(=O)Cc3ccccc3)CC2)cc1C,,15.8 µM (active)
CC1(C)O[C@@H]2C[C@H]3[C@H]4C[C@H](F)C5=CC(=O)CC[C@]5(C)[C@@H]4[C@H](O)C[C@]3(C)[C@]2(C(=O)CO)O1,,inactive
CC(C(=O)NC1CCCC1)N(C(=O)c1snc(C(N)=O)c1N)c1ccc2c(c1)OCCO2 (configuration not stated),,12.6 µM (active)

SMILES,"activity, negative = inhibition",AC50
Cc1cccc(N2CC(O)=C(c3nc4ccccc4n3C)C2=N)c1,,inactive
Cc1ccc(S(=O)(=O)/N=C(/Nc2c(C)n(C)n(-c3ccccc3)c2=O)c2ccc(Cl)cc2)cc1,,11.2 µM (active)
CCCC(=O)NCCc1c2n(c3ccc(OC)cc13)Cc1ccccc1-2,,1.26 µM (active)
CCOC(=O)c1nc(N)sc1C(=O)OCC,,inactive
COc1ccc(CC(=O)NCc2ccccn2)cc1OC,,inactive
CCCCC1(C)NC(=O)c2c(C)sc(C(=O)OCC)c2N1 (configuration not stated),,0.282 µM (active)
C=CCSc1ccsc1C(=O)O,,inactive
COC(=O)c1ccccc1NC(=O)c1cc2nc(C3CC3)cc(C(F)(F)F)n2n1,,3.55 µM (active)
O=C1C(=O)N(c2cccc(Cl)c2)C(c2ccccc2[N+](=O)[O-])/C1=C(\O)c1ccccc1 (configuration not stated),,2 µM (active)
COc1ccc(N(C(=O)COc2ccccc2OC)S(=O)(=O)c2ccc(C)cc2)cc1,,1 µM (active)
COC(=O)C/C=C\[C@@H](C)[C@@H](/C=N\O[C@@H](C)c1cn([C@H](CO)Cc2ccccc2)nn1)NS(=O)(=O)c1ccc(C)cc1,-29.2% [at 11.4 µM],
C[C@@H](C(=O)Nc1ccc2ccccc2c1)[C@H]1C[C@]1(C)[C@H](NP(=O)(c1ccccc1)c1ccccc1)c1ccccc1,,3.16 µM (active)
O=C(O)c1cc2cc(Cc3cccnc3)ccc2o1,,inactive
CCC(C)C1NC(=S)N(C2CCCCC2)C1=O (configuration not stated),,3.55 µM (active)
CCn1c(CC(=O)Nc2ccc(C)cc2)nnc1SCC(=O)NCCc1ccccc1,,15.8 µM (active)
O=C1CC(N2CCN(CCc3ccccn3)CC2)C(=O)N1c1ccc(Cl)cc1 (configuration not stated),,inactive
COCC(=O)N1CCC2(CC1)CCN(c1ncccn1)CC2,,inactive
CS(=O)(=O)Nc1cccc(-c2nccc(-n3ccnc3)n2)c1,-8.16% [at 2.29 µM],
C=CC[C@@H]1C=C[C@H](O/N=C2\c3cc(OC)ccc3O[C@H](c3cccc(OC)c3)[C@H]2O)[C@H](CO)O1,,0.398 µM (active)
C[C@H](C[C@H](N)C(=O)O)C(=O)O,,inactive
